Only a selection was taken, and hits are over-represented in it overall.
NS1 function inh = influenza NS1 inhibition. AID 2326. Potency, µM (titrated, usually from 46.1 µM), inactives show top-dose activity, positive = more growth. 270,000 tested, 0.4% active; calls by dose curve; note: potency is the fitted concentration of half-maximal effect; actives are rising curves; nearly all actives have a fitted effect of over 50% in size
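Read-out: OD600 growth recovery of NS1-expressing budding yeast. Cells grown overnight at 30C in -URA glucose medium, washed, resuspended and diluted 1:100 in 2% galactose assay medium, pH 6.0. Same strain lacking NS1 served as positive control.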
AmpC detergent = blocks E. coli AmpC beta-lactamase in detergent assay | 370,000 tested, 0.041% active | AmpC hydrolysis of nitrocefin, absorbance 480 nm, 0.01% Triton | Potency, µM (doses to about 114 µM), for inactives: at the highest dose activity change, negative = inhibition, actives largely listed as inhibitors | P00811;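 note: potency is the fitted concentration of half-maximal effect; 0% = no-compound wells and -100% = no-enzyme wells; nearly all actives have a fitted effect of over 25% in size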
Target sequence (P00811 whole entry, looked up): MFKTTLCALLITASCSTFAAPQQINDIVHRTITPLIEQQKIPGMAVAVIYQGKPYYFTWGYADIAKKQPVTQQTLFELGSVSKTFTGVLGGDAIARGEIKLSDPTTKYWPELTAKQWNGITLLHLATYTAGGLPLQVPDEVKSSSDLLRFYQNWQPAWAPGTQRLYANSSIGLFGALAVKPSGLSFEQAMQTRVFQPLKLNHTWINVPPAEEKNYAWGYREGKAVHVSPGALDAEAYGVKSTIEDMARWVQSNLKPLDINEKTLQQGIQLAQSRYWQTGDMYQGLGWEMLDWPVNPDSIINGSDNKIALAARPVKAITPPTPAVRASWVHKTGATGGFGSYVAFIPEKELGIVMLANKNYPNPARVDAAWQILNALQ
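AmpC (5.3 nM in the dispensed reagent) in 20 mM phosphate pH 7.0 with 0.01% (detergent screen) or 0.0001% Triton X-100 was preincubated with compounds for 15 min at room temperature. Nitrocefin was then added from an 800 uM solution, and hydrolysis was followed at 480 nm.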
Cycloheximide cs = counter-screen hit for Shiga toxin inhibitors, cycloheximide; cell reporter, cycloheximide protein synthesis inhibition counterscreen; max response, %; 300,000 tested, 12% active; AID 2314; in the data active = max response mostly above about 13%, no sharp cut-off; inactive = mostly below about 14%; note: read at 38.3 µM for the half of the compounds with a filed dose; 0% is about no effect
Shiga toxin inh = blocks Shiga toxin action in Vero cells; AID 2315; inhibition, % at 38.7 µM; 290,000 tested, 9.2% active; Vero cells, Shiga toxin protein synthesis inhibition reporter; in the data active = inhibition mostly above about 28%, no sharp cut-off; inactive = mostly below about 43%; note: 0% is about no effect
AmpC inh no detg = blocks E. coli AmpC beta-lactamase in detergent-free assay; P00811; AmpC nitrocefin hydrolysis, absorbance 480 nm, 0.0001% Triton; Potency, µM (top dose mostly 57.1 µM), for inactives: top-dose activity change, negative = inhibition, most hits filed as inhibitors; 330,000 tested, 0.52% active;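 note: potency is the fitted concentration of half-maximal effect; plate controls were no compound for no effect and no enzyme for full effect; nearly all actives have a fitted effect of over 20% in size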
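20 mM phosphate pH 7.0 + 0.01% (detergent screen) or 0.0001% Triton X-100; 5.3 nM AmpC reagent; cpd preinc 15 min RT; nitrocefin (800 uM stock) to start; A480 q20 s × 4 min; Activity was normalised to no-enzyme and no-compound control wells.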
Starred values were filed as active, the others as inactive; ? = inconclusive; . = no result given; + = active, no number. Unless noted, calls come from the whole dose curve; as a rule, active = well fitted curve in the direction sought with a large enough effect; inconclusive = small, poorly fitted or top-dose-only effect, or another doubt; inactive = no such curve, though single readings can be large; an effect the other way counts as inactive or inconclusive.

SMILES | NS1 function inh | AmpC detergent | Cycloheximide cs | Shiga toxin inh | AmpC inh no detg
CCc1ccccc1NC(=O)c1nnn(-c2ccc(F)cc2)c1C | . | 7% | . | . | .
O=C1c2cc(Br)ccc2N(Cc2ccc(Br)cc2)S(=O)(=O)C1c1cc(Cl)c(Cl)cc1[N+](=O)[O-] (stereo not drawn) | . | . | . | . | 2µM*
CCCNC(=O)NC(=O)CSc1ccc2c(c1)OCCO2 | 4% | -9% | -2 | -14 | -17%
CC(=O)Oc1ccc(/C=N/NC(=S)Nc2ccccc2)cc1 | 17% | ? | 53* | 35 | -28%
Fc1ccccc1Cc1cn2cc(-c3ccc(Cl)cc3)nc2s1 | . | 21% | . | . | .
O=C(CCNS(=O)(=O)c1ccc(Br)cc1)NCCc1ccc(Cl)cc1 | 6% | 1% | 0 | 15 | -11%
O=C(Nc1ccc(Cl)cc1C(=O)Nc1ccccn1)c1ccco1 | -39% | 0% | 2 | 12 | -27%
COc1ccc(/C=N/NC(=O)c2cnccn2)cc1O | 7% | -8% | 65* | 38* | 2%
Cc1ccc(C(=O)NC(=S)Nc2ccccc2C(F)(F)F)cc1C | -32% | 4% | 16* | 37* | -30%
CCOC(=O)C1C(c2cccc([N+](=O)[O-])c2)C2C(=O)NN=C2CC1(C)O (stereo not drawn) | . | 6% | -4 | 15 | -17%
COc1ccc(C2=NOC(C(=O)NCc3ccco3)C2)cc1 (stereo not drawn) | -8% | 1% | 27* | 72 | -28%
CC(C)OC(=O)Cn1c(-c2ccccc2)c(-c2ccccc2)nnc1=O | -16% | -7% | -3 | -8 | 6%
COC1=C(Nc2ccc(C)cc2)C(=O)c2ccccc2C1=O | -5% | -3% | 53* | 102* | -30%
COc1ccc(C(=O)c2cn(Cc3ccc(F)cc3)c3c(F)cc(F)cc3c2=O)cc1 | . | 0% | . | . | .
O=C(CCNS(=O)(=O)c1ccc(Cl)cc1)N1CCC2(O)CCCCC2C1 (stereo not drawn) | ? | 40µM* | 1 | -22 | 15%
O=C(Nc1ccc(N2CCOCC2)c(Cl)c1)c1cc2ccccc2o1 | 3% | -9% | 39* | 71* | -25%
Cc1ccc(C(=O)C[n+]2cccc(C(N)=O)c2)cc1 | 5% | 0% | -1 | 2 | -3%
CCC(C)NC(=O)c1ccc(Cn2c(=O)c3cccn3c3cccnc32)cc1 (stereo not drawn) | . | -3% | . | . | .
c1ccc(COc2ccc(-c3sc(Nc4ccccc4)n[n+]3-c3ccccc3)cc2)cc1 | -41% | -8% | 20* | 35* | -46%
CCN(CC)c1ccc(/C=N/NC(=O)Nc2ccccc2)cc1 | . | ? | 35* | 71* | -30%
Cc1cccc(NC(=O)Cc2c(F)cccc2Cl)n1 | -10% | -8% | 28* | 112* | -7%
FC(F)(F)c1cnc(-c2cnc3c(-c4ccc(Cl)cc4)cnn3c2)c(Cl)c1 | -2% | -1% | -2 | 14 | ?
Cc1ccc(OCCN(C)C(=O)C2CCC(=O)N(CC3CCCCC3)C2)cc1 (stereo not drawn) | -26% | -8% | -3 | 10 | 172%
Cc1csc2ncc(C(=O)Nc3ccc4c(c3)OCCO4)c(=O)n12 | ? | 2% | 59* | 117* | 0%
COc1ccc(CCNC(=O)CCS(=O)(=O)c2ccc3c(c2)oc(=O)n3C)cc1OC | 4% | 1% | -2 | -5 | -5%
SMILES | NS1 function inh | AmpC detergent | Cycloheximide cs | Shiga toxin inh | AmpC inh no detg
Cn1cc(C(=O)N2CCc3ccccc32)cn1 | 4% | -10% | 22* | 49* | -16%
Cc1ccc(CSc2nc(N)cc(=O)[nH]2)cc1 | 3% | -4% | -1 | -2 | -16%
COC(=O)Cc1cc(=O)[nH]c(Nc2nc3ccccc3o2)n1 | 23% | -14% | 17* | 31* | -2%
CCN(CC)CCCNC(=O)c1nn(C)c2c1CSc1ccccc1-2 | . | 22% | . | . | .
O=C(/C=C/c1cccc(Cl)c1)Nc1ccncc1 | -95% | -11% | 38* | 53* | -34%
Cc1ccc(-c2nc3cc(N)ccc3o2)cc1Br | 19% | ? | 39* | . | 33%
COc1ccccc1-c1cc2ccccc2[nH]1 | -5% | ? | 38* | 69* | -26%
COc1cc(C(=O)NNC(=O)C2CCCC2)cc(OC)c1OC | 6% | -6% | -6 | -7 | -24%
O=C(c1cccc(COc2ccc(Cl)cc2Cl)c1)N1CCN(c2ccccn2)CC1 | -110% | 5% | 92* | + | .
COc1ccccc1CN(Cc1nc2ccccc2c(=O)[nH]1)C(=O)Nc1ccc(C)cc1 | -20% | -12% | 19* | 40 | -22%
CN(C)S(=O)(=O)c1ccc2nc(NC(=O)c3cccnc3)sc2c1 | 4% | -4% | 29* | 107* | .
O=S(=O)(Nc1cccc(-c2ccc(N3CCCCC3)nn2)c1)c1cccc(F)c1 | . | -13% | . | . | .
Cc1ccc(NC(=O)c2snnc2C)cc1Cl | . | 0% | 12* | 26 | -42%
Oc1oc(-c2cccc3ccccc23)nc1/C=N/c1nccs1 | 14% | -8% | 2 | 19 | -24%
COc1ccc(NC(=O)C2CCCN2S(=O)(=O)c2ccc(Cl)cc2)cc1 (stereo not drawn) | 3% | 4% | -8 | 2 | -16%
COc1cc(/C=C/C(=O)OCC(=O)NC(=O)NCc2ccco2)ccc1OC(F)F | . | . | . | . | 20µM*
CSc1ccccc1C(=O)N1CCC2(CC1)CC(=O)c1ccccc1O2 | . | ? | . | . | 31%
COc1ccccc1Nc1nc(-c2cccc(N3C(=O)c4ccccc4C3=O)c2)cs1 | ? | -13% | 1 | -4 | -19%
Cc1c(O)nc(SCC(=O)Nc2ccc(Cl)cc2Cl)n(-c2ccc(F)cc2)c1=O | . | 21% | . | . | .
CCCCNC(=O)NC12CC3CC(CC(C3)C1)C2 | . | -11% | -1 | 12 | -10%
CN(Cc1cccnc1)C(=O)c1cc(COc2ccc3c(c2)CCCC3)on1 | -75% | -12% | 70* | 82* | 167%
Cc1nc2cc(NCc3ccccc3O)ccc2n1Cc1ccccc1 | -4% | 4% | 69* | 92* | 5%
Cc1nc(N)nc(N/N=C/c2c(F)cccc2Cl)n1 | 5% | 1% | -2 | 31 | -16%
CN(CCOc1ccccc1Cl)Cc1ccccc1 | -6% | -19% | 13* | . | 6%
COc1ccc2c(CNCc3cccs3)c(C(=O)O)n(Cc3ccccc3C)c2c1 | . | 19% | . | . | .
Cc1ccc(NC(=O)c2ccc(NS(=O)(=O)c3ccc4[nH]c(=O)[nH]c4c3)cc2)nc1 | . | ? | . | . | -43%
Cc1cccc(-n2ccnc2SCC(=O)Nc2ccc3c(c2)OCCO3)c1 | -54% | -12% | 27* | -2 | -24%
COc1cc(CN2CCNC(=O)C2CC(=O)NC2CCC2)cc(OC)c1 (stereo not drawn) | -4% | 1% | -2 | -3 | -11%
CCOC(=O)Cn1c2ccccc2n2nc(CCC(=O)O)c(=O)nc12 | 5% | -1% | 3 | -3 | -20%

Assay outcomes: PubChem BioAssay, National Center for Advancing Translational Sciences (NCATS)
